Assay results as given in PubChem BioAssay (Tox21).
Records with an inconclusive call do not appear. Activity calls are given as the source filed them. The call rests on the fitted dose curve; in most records, active means well fitted curve in the direction sought with a large enough effect in the repeat runs; inconclusive means weak or mixed curves; inactive means no such curve, though single readings can be large; an effect the other way counts as inactive or inconclusive.

Experiments:
[1] = A CellTox Green Cytotoxicity Assay to monitor cytotoxicity in HEK293 cells - 40 hour (AID 1224871); further: nearly all actives have a fitted effect of over 45% in size
In short: (§1)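 HEK293 cells premixed with CellTox Green dye were seeded at 600 cells/well and left 5 h at 37 C/5% CO2 before pin transfer of 23 nL compound in DMSO. Fluorescence from dye bound to dead-cell DNA was read during 40 h treatment.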

[2] = qHTS RealTime-Glo MT Cell Viability Assay in HEK293 cells - 16 hour (AID 1224872); further: top concentration of the series differs between compounds; nearly all actives have a fitted effect of over 50% in size
In short: (§2)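 Tox21 10K qHTS, HEK293, 600 cells/well, RealTime-Glo reagent co-dispensed with cells; 5 h preincubation, compound by pintool, 37 C, luminescence at 0–40 h.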

[3] = qHTS RealTime-Glo MT Cell Viability Assay in HepG2 cells - 8 hour (AID 1224873); further: nearly all actives have a fitted effect of over 55% in size
In short: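 HepG2 cells mixed with RealTime-Glo MT reagents (NanoLuc plus cell-permeant prosubstrate) were seeded at 600 cells/well, incubated 5 h at 37 C/5% CO2, then pinned with compounds in DMSO; nonlytic luminescence tracked viability during 40 h treatment.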

[4] = qHTS RealTime-Glo MT Cell Viability Assay in HEK293 cells - 40 hour (AID 1224874); settings: RealTime-Glo luminescence; max response: stronger effect = lower value; further: nearly all actives have a fitted effect of over 50% in size
In short: (§3)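 HEK293 cells mixed with RealTime-Glo reagents (NanoLuc plus cell-permeant prosubstrate) at 600 cells/well, preincubated 5 h at 37 C/5% CO2, then given 23 nL compound in DMSO. Nonlytic luminescence from viable cells was read at 0, 8, 16, 24, 32 and 40 h.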

[5] = A CellTox Green Cytotoxicity Assay to monitor cytotoxicity in HEK293 cells - 24 hour (AID 1224875); further: series mostly up to about 77 µM; nearly all actives have a fitted effect of over 45% in size
In short: as §1

[6] = A CellTox Green Cytotoxicity Assay to monitor cytotoxicity in HepG2 cells - 16 hour (AID 1224876); further: nearly all actives have a fitted effect of over 45% in size
In short: (§4)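 HepG2 cells were seeded together with the CellTox Green dye at 600 cells/well, left 5 h at 37 C/5% CO2, then given compounds in DMSO. Fluorescence from dye bound to dead-cell DNA was read repeatedly over 40 h of treatment at 37 C.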

[7] = qHTS RealTime-Glo MT Cell Viability Assay in HepG2 cells - 32 hour (AID 1224877); further: nearly all actives have a fitted effect of over 55% in size
In short: (§5)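 Cells + NanoLuc/prosubstrate dispensed (600 cells/well) → 5 h at 37 C/5% CO2 → compounds in DMSO transferred → 40 h incubation at 37 C, luminescence read at 0, 8, 16, 24, 32, 40 h.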

[8] = A CellTox Green Cytotoxicity Assay to monitor cytotoxicity in HepG2 cells - 24 hour (AID 1224878); further: nearly all actives have a fitted effect of over 45% in size
In short: as §4

[9] = A CellTox Green Cytotoxicity Assay to monitor cytotoxicity in HepG2 cells - 40 hour (AID 1224879); further: nearly all actives have a fitted effect of over 40% in size
In short: as §4

[10] = qHTS RealTime-Glo MT Cell Viability Assay in HEK293 cells - 0 hour (AID 1224880)
In short: as §3

[11] = A CellTox Green Cytotoxicity Assay to monitor cytotoxicity in HEK293 cells - 32 hour (AID 1224881); further: nearly all actives have a fitted effect of over 40% in size
In short: as §1

[12] = A CellTox Green Cytotoxicity Assay to monitor cytotoxicity in HepG2 cells - 0 hour (AID 1224882); further: nearly all actives have a fitted effect of over 35% in size
In short: as §4

[13] = A CellTox Green Cytotoxicity Assay to monitor cytotoxicity in HepG2 cells - 32 hour (AID 1224883); further: nearly all actives have a fitted effect of over 50% in size
In short: as §4

[14] = A CellTox Green Cytotoxicity Assay to monitor cytotoxicity in HEK293 cells - 8 hour (AID 1224884); further: nearly all actives have a fitted effect of over 35% in size
In short: as §1

[15] = qHTS RealTime-Glo MT Cell Viability Assay in HepG2 cells - 16 hour (AID 1224885); further: nearly all actives have a fitted effect of over 50% in size
In short: as §5

[16] = qHTS RealTime-Glo MT Cell Viability Assay in HEK293 cells - 24 hour (AID 1224886)
In short: as §2

[17] = qHTS RealTime-Glo MT Cell Viability Assay in HEK293 cells - 8 hour (AID 1224887)
In short: as §3

[18] = A CellTox Green Cytotoxicity Assay to monitor cytotoxicity in HEK293 cells - 16 hour (AID 1224888); further: nearly all actives have a fitted effect of over 35% in size
In short: as §1

[19] = qHTS RealTime-Glo MT Cell Viability Assay in HepG2 cells - 0 hour (AID 1224889); further: nearly all actives have a fitted effect of over 50% in size
In short: as §5

[20] = A CellTox Green Cytotoxicity Assay to monitor cytotoxicity in HepG2 cells - 8 hour (AID 1224890); further: nearly all actives have a fitted effect of over 45% in size
In short: as §4
On the % scale 0 is the no-effect control and ±100 the full control effect.

COc1c(N2C[C@@H]3CCCN[C@@H]3C2)c(F)cc2c(=O)c(C(=O)O)cn(C3CC3)c12
inactive: Potency [1] | Potency [2] | Potency [3] | max response [4] -3.41% | Potency [5] | Potency [6] | Potency [7] | Potency [8] | Potency [9] | Potency [10] | Potency [11] | Potency [12] | Potency [13] | Potency [14] | Potency [15] | Potency [16] | Potency [17] | Potency [18] | Potency [19]

CC(C(=O)O)c1ccc(CC2CCCC2=O)cc1 (configuration not stated)
inactive: Potency [1] | Potency [2] | Potency [3] | max response [4] -1.24% | Potency [5] | Potency [6] | Potency [7] | Potency [8] | Potency [9] | Potency [10] | Potency [11] | Potency [12] | Potency [13] | Potency [14] | Potency [15] | Potency [16] | Potency [17] | Potency [18] | Potency [19] | Potency [20]

CCCCCCCCCCCCCC=O
inactive: cytotoxicity increase [1] 0.449% [at 6.97 µM] | activity change, negative = cytotoxicity [2] 1.71% [at 6.97 µM] | viability change, negative = cytotoxic [3] 0.248% [at 6.97 µM] | max response [4] 5.19% | activity change [5] -4.12% [at 6.97 µM, stronger effect = higher value] | cytotoxicity increase [6] 1.97% [at 6.97 µM] | activity change, negative = cytotoxic [7] -9.48% [at 6.97 µM] | cytotoxicity [8] 1.56% [at 6.97 µM] | cytotoxicity increase [9] 0.942% [at 6.97 µM] | activity change, negative = cytotoxicity [10] 8.28% [at 6.97 µM] | cytotoxicity increase [11] -0.0239% [at 6.97 µM] | cytotoxicity [12] 11.5% [at 6.97 µM] | cytotoxicity increase [13] 1.86% [at 6.97 µM] | cytotoxicity increase [14] -1.61% [at 6.97 µM] | activity change, negative = cytotoxic [15] 0.224% [at 6.97 µM] | activity change, negative = cytotoxicity [16] 6.14% [at 6.97 µM] | activity change, negative = cytotoxicity [17] 2.94% [at 6.97 µM] | activity change [18] -6.87% [at 6.97 µM, stronger effect = higher value] | activity change, negative = cytotoxicity [19] 15.5% [at 6.97 µM] | cytotoxicity increase [20] 5.89% [at 6.97 µM]

CC(C)OC(=O)c1ccccc1
inactive: Potency [1] | Potency [2] | Potency [3] | max response [4] 0.492% | Potency [5] | Potency [6] | Potency [7] | Potency [8] | Potency [9] | Potency [10] | Potency [11] | Potency [12] | Potency [13] | Potency [14] | Potency [15] | Potency [16] | Potency [17] | Potency [18] | Potency [19]

CC(NC(CCc1ccccc1)C(=O)O)C(=O)N1C(=O)N(C)CC1C(=O)O (configuration not stated)
inactive: Potency [1] | Potency [2] | Potency [3] | max response [4] -1.88% | Potency [5] | Potency [6] | Potency [7] | Potency [8] | Potency [9] | Potency [10] | Potency [11] | Potency [12] | Potency [13] | Potency [14] | Potency [15] | Potency [16] | Potency [17] | Potency [18] | Potency [19] | Potency [20]

O=C(O)CCCl
inactive: Potency [1] | Potency [2] | Potency [3] | max response [4] 13% | Potency [5] | Potency [6] | Potency [7] | Potency [8] | Potency [9] | Potency [10] | Potency [11] | Potency [12] | Potency [13] | Potency [14] | Potency [15] | Potency [16] | Potency [17] | Potency [18] | Potency [19] | Potency [20]

CC[N+](C)(C)c1cccc(O)c1
inactive: Potency [1] | Potency [2] | Potency [3] | max response [4] -7.12% | Potency [5] | Potency [6] | Potency [7] | Potency [8] | Potency [9] | Potency [10] | Potency [11] | Potency [12] | Potency [13] | Potency [14] | Potency [15] | Potency [16] | Potency [17] | Potency [18] | Potency [19] | Potency [20]

CCCCCCCCS(=O)(=O)Cl
inactive: Potency [1] | Potency [2] | Potency [3] | max response [4] 19.7% | Potency [5] | Potency [6] | Potency [7] | Potency [8] | Potency [9] | Potency [10] | Potency [11] | Potency [12] | Potency [13] | Potency [14] | Potency [15] | Potency [16] | Potency [17] | Potency [18] | Potency [19] | Potency [20]

CCN1CCC[C@H]1CNC(=O)c1c(O)c(Cl)cc(Cl)c1OC
inactive: Potency [1] | Potency [2] | Potency [3] | max response [4] -0.593% | Potency [5] | Potency [6] | Potency [7] | Potency [8] | Potency [9] | Potency [10] | Potency [11] | Potency [12] | Potency [13] | Potency [14] | Potency [15] | Potency [16] | Potency [17] | Potency [18] | Potency [19] | Potency [20]

CCOC(C)(C)C
inactive: Potency [1] | Potency [2] | Potency [3] | max response [4] 7.98% | Potency [5] | Potency [6] | Potency [7] | Potency [8] | Potency [9] | Potency [10] | Potency [11] | Potency [12] | Potency [13] | Potency [14] | Potency [15] | Potency [16] | Potency [17] | Potency [18] | Potency [19] | Potency [20]

CN(C(=O)c1c(O)c2ccccc2n(C)c1=O)c1ccccc1
inactive: Potency [1] | Potency [2] | Potency [3] | max response [4] 9.26% | Potency [5] | Potency [6] | Potency [7] | Potency [8] | Potency [9] | Potency [10] | Potency [11] | Potency [12] | Potency [13] | Potency [14] | Potency [15] | Potency [16] | Potency [17] | Potency [18] | Potency [19] | Potency [20]

CCOc1ccc(C(=O)OCCN(CC)CC)cc1
inactive: Potency [1] | Potency [2] | Potency [3] | max response [4] 4.37% | Potency [5] | Potency [6] | Potency [7] | Potency [8] | Potency [9] | Potency [10] | Potency [11] | Potency [12] | Potency [13] | Potency [14] | Potency [16] | Potency [17] | Potency [18] | Potency [19] | Potency [20]

N=c1nc(N2CCCCC2)cc(N)n1O
inactive: Potency [1] | Potency [2] | Potency [3] | max response [4] -2.32% | Potency [5] | Potency [6] | Potency [7] | Potency [8] | Potency [9] | Potency [10] | Potency [11] | Potency [12] | Potency [13] | Potency [14] | Potency [15] | Potency [16] | Potency [17] | Potency [18] | Potency [19] | Potency [20]
